Structures are written as SMILES. In all, about 1,600 compounds were measured (“Hit score”: median about 0.13, highest 2% from about 0.46 on). Shown is part of a subset that was picked to be rich in the highest values.

The assay has as its system SARS-CoV-2. Kind of assay: Antiviral activity against SARS-CoV-2 (USA-WA1/2020 strain) measured by imaging in HRCE cells at MOI 0.4 after 96 hrs (reported as hit score from 0-1 for on-disease vs off-disease activity: scores >0.6 considered hits). It is filed as functional, Homo sapiens.
In the case of `CC(C)NCC(O)COc1ccc(COCCOC(C)C)cc1` (stereo not given) [BISOPROLOL], the Hit score was 0.1972.

`OC[C@H]1OC(O)[C@H](O)[C@@H](O)[C@@H]1O` (stereo not given in full) [DEXTROSE]: the Hit score is reported as 0.07162.

Compound `CC1(C)S[C@@H]2[C@H](NC(=O)Cc3ccccc3)C(=O)N2[C@H]1C(=O)O` [PENICILLIN G] displayed a Hit score of 0.164.

Regarding `CO[C@]12C[C@@H](COC(=O)c3cncc(Br)c3)CN(C)[C@@H]1Cc1cn(C)c3cccc2c13` [NICERGOLINE], the Hit score is 0.1321.

Regarding `CC(CCC(=O)O)[C@H]1CCC2C3C[C@H](O)[C@@H]4C[C@H](O)CC[C@]4(C)C3CC[C@@]21C` (stereo not given in full), the Hit score was found to be 0.1858.

`O=c1ncnc2n([C@H]3O[C@@H](CO)[C@H](O)[C@@H]3O)[nH]cc1-2` [ALLOPURINOL RIBOSIDE] came in with a Hit score of 0.1953.

In turn, `CCOC(=O)CSCCC1NC(C(=O)O)CS1` (stereo not drawn) [LETOSTEINE] had a Hit score of 0.08225.

Compound `CC(C)NCC(O)COc1cccc2ccccc12` (stereo not given) [PROPRANOLOL] returned a Hit score of 0.3664.

Consider `N#Cc1c(N2C[C@@H]3NCCO[C@H]3C2)c(F)cc2c(=O)c(C(=O)O)cn(C3CC3)c12` [FINAFLOXACIN], for which the Hit score was determined as 0.04952.

In turn, `CC(C)(C)NC[C@H](O)COc1ccccc1C1CCCC1` [PENBUTOLOL] showed a Hit score of 0.4905.

`CO[C@H]1C[C@@H]2CC[C@@H](C)[C@@](O)(O2)C(=O)C(=O)N2CCCC[C@H]2C(=O)O[C@H]([C@H](C)C[C@@H]2CC[C@H](n3cnnn3)[C@H](OC)C2)CC(=O)[C@H](C)/C=C(\C)[C@@H](O)[C@@H](OC)C(=O)[C@H](C)C[C@H](C)/C=C/C=C/C=C/1C` [ZOTAROLIMUS] showed a Hit score of 0.6315.

`Cc1ccc(Cl)c(OCC(O)CNC(C)(C)C)c1` (stereo not drawn) [BUPRANOLOL]: the Hit score worked out at 0.4669.

On to `C=C1CC[C@H](O)C/C1=C/C=C1\CCC[C@]2(C)[C@@H]([C@H](C)CCCC(C)C)CC[C@@H]12` [CHOLECALCIFEROL], for which the Hit score is 0.2186.

In turn, `CCCN1CC(NS(=O)(=O)N(CC)CC)CC2Cc3c(O)cccc3CC21` (stereo not given) [QUINAGOLIDE] had a Hit score of 0.09123.

Turning to `CC1(C)S[C@@H]2[C@H](NC(=O)COc3ccccc3)C(=O)N2[C@H]1C(=O)O` [PENICILLIN V], the Hit score is reported as 0.002553.

`CCCCCCCC/C=C/CCCCCCCC(=O)OC[C@H]1O[C@@H](n2ccc(N)nc2=O)C(F)(F)[C@@H]1O` [GEMCITABINE ELAIDATE] had a Hit score of 0.08488.

`N[C@@H](CCN[C@@H](CCN1CC[C@H]1C(=O)O)C(=O)O)C(=O)O` returned a Hit score of 0.1041.

The compound `CCC(=O)NC[C@@H]1C[C@H]1c1cccc2c1CCO2` [TASIMELTEON] came in with a Hit score of 0.1536.

Take `O=C(O)c1ccc(NC(=O)[C@H](Cc2ccc(O)cc2)NC(=O)c2ccccc2)cc1` [BENTIROMIDE]: the Hit score was 0.2686.

With `C=C1CC[C@H](O)C/C1=C/C=C1\CCC[C@]2(C)[C@@H]([C@H](C)CCCC(C)(C)O)CC[C@@H]12` [CALCIFEDIOL ANHYDROUS], the Hit score turned out to be 0.4579.

`CCCCc1nc(C)c(CC(=S)N(C)C)c(=O)n1Cc1ccc(-c2ccccc2-c2nnn[nH]2)cc1` registered a Hit score of 0.1262.

`OC(CCN1CCCCC1)(c1ccccc1)c1ccccc1` [PRIDINOL] registered a Hit score of 0.1349.

On to `O=C(Nc1c(Cl)cncc1Cl)c1ccc(OC(F)F)c(OCC2CC2)c1` [ROFLUMILAST], for which the Hit score is 0.1334.

Compound `CC(C)(C)NCC(O)COc1cc(Cl)ccc1Cl` (stereo not drawn) [CLORANOLOL] showed a Hit score of 0.4962.

On to `O=C(O)c1ccc2c(c1)nc(Nc1cccc(Cl)c1)c1ccncc12` [SILMITASERTIB], for which the Hit score is 0.7608.

Regarding `CC[C@H]1[C@@H](O)[C@@H]2[C@H](CC[C@]3(C)[C@@H]([C@H](C)CCC(=O)O)CC[C@@H]23)[C@@]2(C)CC[C@@H](O)C[C@@H]12` [OBETICHOLIC ACID], the Hit score is on record as 0.5073.

In the case of `CCC(C)(Oc1ccc(C2(c3ccc(OC(C)(CC)C(=O)O)cc3)CCCCC2)cc1)C(=O)O` (stereo not drawn) [CLINOFIBRATE], the Hit score is 0.1194.

`COc1ccc(NC(=O)c2ccc(C(=N)N(C)C)cc2)c(C(=O)Nc2ccc(Cl)cn2)c1` [BETRIXABAN] returned a Hit score of 0.004778.

`CCCCCC(=O)O[C@]1(C(C)=O)CC[C@H]2[C@@H]3CCC4=CC(=O)CC[C@]4(C)[C@H]3CC[C@@]21C` [HYDROXYPROGESTERONE CAPROATE] showed a Hit score of 0.1371.

Take `COC(=O)OCOc1c2n(ccc1=O)N([C@@H]1c3ccccc3SCc3c1ccc(F)c3F)[C@@H]1COCCN1C2=O` [BALOXAVIR MARBOXIL]: the Hit score amounted to 5.7e-05.

In turn, `CC[C@H](Nc1ncnc2[nH]cnc12)c1nc2cccc(F)c2c(=O)n1-c1ccccc1` [IDELALISIB] came in with a Hit score of 0.4259.

Consider `CCCC(CCC)C(=O)O.CCCC(CCC)C(=O)[O-].[Na+]` [DIVALPROEX SODIUM], for which the Hit score was 0.2277.

In turn, `N[C@@H]1[C@H]2CN(c3nc4c(cc3F)c(=O)c(C(=O)O)cn4-c3ccc(F)cc3F)C[C@@H]12` [TROVAFLOXACIN] showed a Hit score of 0.134.

`CC(C)(C)NCC(O)c1cc(Cl)c(N)c(C(F)(F)F)c1` (stereo not drawn) [MABUTEROL] displayed a Hit score of -0.1589.

As for `Cc1ccc(/C=C2/C(=O)C3(C)CCC2C3(C)C)cc1` (stereo not given) [ENZACAMENE], the Hit score is 0.1975.

`CC(C)NC[C@H](O)COc1ccc(CCOCC2CC2)cc1` [LEVOBETAXOLOL] returned a Hit score of 0.4949.

As to `O=C1[C@H]2CCCC[C@H]2C(=O)N1CCCCN1CCN(c2nsc3ccccc23)CC1` [PEROSPIRONE], the Hit score was found to be 0.1455.

For `NC(=O)[C@@H]1CC[C@@H]2CN1C(=O)N2OS(=O)(=O)[O-].[Na+]` [AVIBACTAM SODIUM], the Hit score came to 0.2969.

`CCCN[C@@H]1CCc2nc(N)sc2C1` [DEXPRAMIPEXOLE] registered a Hit score of 0.07275.

As for `C[C@H](CCC(=O)O)[C@H]1CC[C@H]2[C@@H]3[C@H](O)C[C@@H]4C[C@H](O)CC[C@]4(C)[C@H]3C[C@H](O)[C@]12C` [CHOLIC ACID], the Hit score is 0.1604.
